# Results from PubChem BioAssay AID492953 (The Scripps Research Institute Molecular Screening Center, 2010).
# Out of some 340,000 compounds screened, about 4,200 (1.2%) were called active. The sample holds actives, similar compounds and a random draw of the others, so the mix is not that of the screen.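 Rule for the calls: active = inhibition above the mean of all tested compounds plus 3 SD (cut at about 24% in these data); inactive = the rest.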
# Target: Platelet-activating factor acetylhydrolase IB subunit alpha2 (Homo sapiens) (UniProt P68402)
# Sequence (P68402 whole entry, looked up): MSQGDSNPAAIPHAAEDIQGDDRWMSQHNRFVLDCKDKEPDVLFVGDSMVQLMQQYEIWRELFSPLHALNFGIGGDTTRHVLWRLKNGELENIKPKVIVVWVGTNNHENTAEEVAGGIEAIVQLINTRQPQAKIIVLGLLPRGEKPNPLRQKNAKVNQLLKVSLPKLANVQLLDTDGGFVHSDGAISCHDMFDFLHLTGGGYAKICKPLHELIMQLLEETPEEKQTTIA
# Experiment: inhibition of PAF acetylhydrolase 1b subunit 2 – biochemical, fluorescence polarization, human, primary screen (AID 492953);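 note: 0% = enzyme with DMSO and 100% = wells lacking PAFAH1B2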
# Conditions: recombinant PAFAH1B2, FP-rhodamine activity probe, at 3.39 µM, active compounds read high
row,SMILES,inhibition
1,Cc1cc2oc(=O)cc(CN(C)Cc3ccc(OC(F)F)cc3)c2cc1Cl,-0.62% (inactive)
2,CC(C)CNC(=O)C1CCCN(S(=O)(=O)c2ccc(-n3cnnn3)cc2)C1 (stereo unspecified),5.01% (inactive)
3,O=C1CCC/C=C/C[C@@H](CC(=O)N(CCO)Cc2ccccc2)C(=O)NC[C@H](c2ccccc2)O1,-0.45% (inactive)
4,Cc1ccc(C2CC(c3cccc(Br)c3)n3nc(N)nc3N2)cc1 (stereo unspecified),0.4% (inactive)
5,CC1CCN(S(=O)(=O)c2ccc(S(=O)(=O)NCc3ccco3)cc2)CC1,29.6% (active)
6,CCc1ccccc1NC(=O)Cc1cn(C)c2ccccc12,4.1% (inactive)
7,COc1ccc(-c2c(C)cc3oc(=O)cc(-c4ccccc4)c3c2C)cc1C=O,-1.53% (inactive)
8,COc1ccccc1C(=O)Nc1ccnn1C1CCN(Cc2cnn(C)c2)CC1,4.33% (inactive)
9,O=C(OCC(=O)N1CCN(C(=O)c2ccco2)CC1)c1ccc(Cl)c(Cl)c1,2.92% (inactive)
10,CC[n+]1c(C)n(-c2ccccc2)c2ccc(NC(C)=O)cc21,1.05% (inactive)
11,COc1ccc(C(=O)NNc2cc(C)nc(NNC(=O)c3ccc(OC)cc3)n2)cc1,24.3% (active)
12,O=C(O)c1cc(S(=O)(=O)N(Cc2ccccc2)c2ccccc2)ccc1Cl,18.7% (inactive)
13,CCc1nn(CC(=O)N2CCN(c3cc(C)ccc3C)CC2)c(=O)c2cc3occc3n12,2.35% (inactive)
14,CCOC(=O)N1CCN(c2c(NCCCN3CCCC(C)C3)c(=O)c2=O)CC1 (stereo unspecified),-3.22% (inactive)
15,CCOCc1nnc(NC(=O)CSc2ccc(C)cc2)s1,-28.2% (inactive)
16,Cc1cccc(NC(=S)NCCc2ccc(Cl)cc2)c1C,13.9% (inactive)
17,CC(=O)NC1=NC(=O)CS1,-3.07% (inactive)
18,CCn1cc(C(=O)NC2CCCCCC2)c(=O)c2cc(S(=O)(=O)N3CCCCC3)ccc21,0.07% (inactive)
19,O=C(Nc1ccc2ccccc2c1[N+](=O)[O-])c1ccccc1,5.08% (inactive)
20,Cc1ccsc1-c1nc(CSCC(=O)NCCN2CCCC2)c(C)o1,0.8% (inactive)
21,Cc1ccc(CSc2nc(-c3ccccc3)c(C#N)c(=O)[nH]2)cc1,24.4% (active)
22,COc1ccccc1CCNC(=O)C1CCN(C(=O)/C=C/c2ccccc2)CC1,10.8% (inactive)

row,SMILES,inhibition
1,Cc1ccc(S(=O)(=O)N2CCC(N3CCCCCC3)CC2)cc1,5.12% (inactive)
2,Oc1oc(-c2ccccc2Br)nc1/C=N/c1ccccn1,1.69% (inactive)
3,CCC(C)[C@H]1COCCS(=O)(=O)N1Cc1ccc(C)cc1 (stereo partly specified),7.04% (inactive)
4,Cc1ccc(NC(=S)NCc2ccccc2Cl)c(C)c1,-2.26% (inactive)
5,COc1ccc(-c2cn(-c3ccc(C)cc3)c(=O)n2CC(=O)Nc2ccc(OC)c(OC)c2)cc1,2.69% (inactive)
6,CC(C)(C)c1cc(CN2CCN(CCC#N)CC2)cc(C(C)(C)C)c1O,1.53% (inactive)
7,O=C(NCCc1c[nH]c2ccc(Cl)cc12)c1ccc([N+](=O)[O-])cc1,3.76% (inactive)
8,COc1ccc(C2(CNC(=O)Cc3ccc(OC)c(OC)c3)CCCC2)cc1,-0.19% (inactive)
9,C/C(=N\Nc1ccc(Cl)nn1)c1ccccc1O,-0.23% (inactive)
10,O=C(O)/C=C/C(=O)NNc1ccc([N+](=O)[O-])cc1,4.93% (inactive)
11,COc1ccc(CCn2nnnc2C(c2ccccc2)N2CCN(C)CC2)cc1OC (stereo unspecified),2.25% (inactive)
12,COCC1CCN(C(=O)C2CCC(=O)N(Cc3cccc(C(F)(F)F)c3)C2)CC1 (stereo unspecified),-0.17% (inactive)
13,O=C(CSc1ccc([N+](=O)[O-])cn1)Nc1ccc(N2CCOCC2)c(Cl)c1,-0.87% (inactive)
14,Cc1ccc(SCC(=O)Nc2ncc(C)s2)cc1,26.1% (active)
15,O=C(O)c1ccc(NN=CC2=C(N3CCOCC3)/C(=C/c3ccccc3)CC2)cc1,-2.37% (inactive)
16,Cc1ccc(O)c(CNc2nc3ccccc3[nH]2)c1,0.09% (inactive)
17,O=C(Nc1ccccc1)N1CCC(C(=O)N2CCN(Cc3ccccc3)CC2)CC1,0.85% (inactive)
18,Cc1cccc(OCCNC(=O)CSc2ccc(C(F)(F)F)cc2[N+](=O)[O-])c1,27.4% (active)
19,Cc1cc(F)ccc1S(=O)(=O)Nc1ncnc2scc(-c3ccc(F)cc3)c12,36.1% (active)
20,Cc1nn(-c2ncccn2)c2c1C(=O)CC(C)(C)C2Br (stereo unspecified),3.5% (inactive)
21,O=C(O)CCCCCCCCCC[n+]1ccccc1,1.11% (inactive)
22,CC1CC(C)CN(S(=O)(=O)c2cccc(C(=O)N3C(=O)c4cccc(N)c4C3=O)c2)C1 (stereo unspecified),39.9% (active)

row,SMILES,inhibition
1,CC(NC(=O)C1CCCN(S(=O)(=O)c2ccc(-n3cnnn3)cc2)C1)c1ccc(F)cc1 (stereo unspecified),26.6% (active)
2,CC1=CC(=NNS(=O)(=O)c2ccc([N+](=O)[O-])cc2)CC(C)(C)C1,31.9% (active)
3,COc1ccc(S(=O)(=O)NCCCc2ccccc2)cc1,13.7% (inactive)
4,N/C(=N\OC(=O)CCc1ccccc1)c1ccc(Cl)cc1,63.8% (active)
5,Cc1ccc(C(=O)O)cc1S(=O)(=O)NCC1CCCO1 (stereo unspecified),-0.69% (inactive)
6,CCCNC(=O)CN(Cc1ccccc1F)S(=O)(=O)c1ccc(C)cc1,4.33% (inactive)
7,Cc1c(C(=O)NC2CCCCC2)oc2ccccc12,1.03% (inactive)
8,O=C(CNC(=O)c1ccc(-c2ccccc2)cc1)OCc1ccc(Cl)cc1,1.38% (inactive)
9,C=C(C)c1cccc(C(C)(C)NC(=O)NC2CCCC2)c1,4.81% (inactive)
10,Cc1cc(NC(=O)CSc2nc3ccccc3n2CC(C)C)no1,4.62% (inactive)
11,COc1ccc(CC(NC(C)=O)C(=O)NC2CCN(C(=O)Nc3ccc(C#N)cc3)CC2)cc1OC (stereo unspecified),2.86% (inactive)
12,CN(C)C(=O)COC(=O)c1cccc(S(=O)(=O)N2CC3(C)CC2CC(C)(C)C3)c1 (stereo unspecified),15.9% (inactive)
13,CCOc1cc(/C=N/NC(=O)CN2CCCCC2)ccc1O,1.96% (inactive)
14,Nc1ccn(C2CC(O)C(CO)O2)c(=O)n1 (stereo unspecified),4.72% (inactive)
15,CC(Oc1ccc(Cl)cc1)C(=O)OCC(=O)Nc1ncc(Cl)cc1Cl (stereo unspecified),30.6% (active)
16,CN(C)S(=O)(=O)c1cccc(C(=O)OCC(=O)N2CCCC2=O)c1,0.79% (inactive)
17,N/C(=N\OC(=O)CCc1ccccc1)c1cccnc1,1.52% (inactive)
18,O=C1Nc2cc(Cl)c(Cl)cc2N(O)N1c1cc(Cl)cc(Cl)c1,6.99% (inactive)
19,CC(Oc1ccc(Cl)cc1)C(=O)Nc1ncccn1 (stereo unspecified),5.55% (inactive)
20,COc1ccc2c(c1)c(=Cc1ccc(N(C)C)cc1)c1cc(-c3ccccc3)[n+](C)n12,-27.4% (inactive)
21,COc1cccc(C(=O)Nc2nnc(S(=O)(=O)N(C)c3ccccc3)s2)c1,-2.38% (inactive)
22,CC1C(C)N(C(=O)CCl)c2ccccc2N1C(=O)CCl (stereo unspecified),2.69% (inactive)

row,SMILES,inhibition
1,C=CCO/N=C(\C)c1c(O)c(C)c(-c2ccccc2)n(-c2ccccc2)c1=O,31.5% (active)
2,CC(NC(=O)Nc1cccc([N+](=O)[O-])c1)c1ccc2c(c1)OCO2 (stereo unspecified),0.41% (inactive)
3,Cc1cccc(NC(=O)Cc2ccc(Br)cc2)n1,8.34% (inactive)
4,CCOc1ccc(/C(O)=C2/C(=O)C(=O)N(Cc3cccnc3)C2c2ccc(N(C)C)cc2)c(C)c1 (stereo unspecified),-1.88% (inactive)
5,NS(=O)(=O)c1ccc(N=Nc2c(O)[nH]c3ccc(Br)cc23)cc1,11.8% (inactive)
6,CCOC(=O)CN/C=C(\C#N)c1ccc(F)cc1,-0.66% (inactive)
7,CCCc1cc(=O)n2[nH]c(SCc3ccccc3)nc2n1,13.6% (inactive)
8,CC(C)COc1ccc(C(=O)OCC(=O)NCCC2=CCCCC2)cc1,2.59% (inactive)
9,O=S1(=O)CCO[C@H]2Cc3ccccc3[C@H]2N1Cc1ccccc1,27.8% (active)
10,CC1(C)Cc2ccccc2-c2nc(CN3CCOCC3)[nH]c(=O)c21,6.87% (inactive)
11,CN1C(C)(C)CC(NC(=O)CCC(=O)NC2CC(C)(C)N(C)C(C)(C)C2)CC1(C)C,2.28% (inactive)
12,Cc1ccc(C(=O)COC(=O)CCN2C(=O)C3C4CC(C(Br)C4Br)C3C2=O)cc1 (stereo unspecified),-1.23% (inactive)
13,Cc1ccc(NS(=O)(=O)c2ccc3c(c2)NC(=O)CO3)cc1,19.2% (inactive)
14,CC(C)CC(=O)Nc1nnc(S(=O)(=O)N(C)c2ccc(Cl)cc2)s1,26.6% (active)
15,CC1(c2ccccc2)CC(C)(C)N(C(=O)c2cc([N+](=O)[O-])cc([N+](=O)[O-])c2)c2ccccc21 (stereo unspecified),-0.31% (inactive)
16,O=C(NC1CCC(O)CC1)c1ccc(S(=O)(=O)NCc2ccco2)cc1 (stereo unspecified),4.89% (inactive)
17,COc1ccccc1N1CCN(S(=O)(=O)c2ccc3c(c2)NC(=O)CS3)CC1,-1.51% (inactive)
18,Cc1ccc(N(CCC(=O)O)S(=O)(=O)c2cccc(C(F)(F)F)c2)cc1,19.6% (inactive)
19,COc1cccc(/C=N/Nc2ccc(S(=O)(=O)Nc3ccccc3C(=O)O)cc2[N+](=O)[O-])c1O,32.2% (active)
20,Cc1ccc(S(=O)(=O)N2CCN(C)CC2)cc1C(=O)NC1CCCCC1,25.7% (active)
